What follows are sequences tested against T1, ETS1 (UniProt P14921) (assay: ETS1 binding intensity (PBM fluorescence), ETS1 alone (arbitrary fluorescence units); higher = stronger binding). Details: ETS1 concentration 1 nM; RUNX1 concentration 0 nM.
T1 sequence: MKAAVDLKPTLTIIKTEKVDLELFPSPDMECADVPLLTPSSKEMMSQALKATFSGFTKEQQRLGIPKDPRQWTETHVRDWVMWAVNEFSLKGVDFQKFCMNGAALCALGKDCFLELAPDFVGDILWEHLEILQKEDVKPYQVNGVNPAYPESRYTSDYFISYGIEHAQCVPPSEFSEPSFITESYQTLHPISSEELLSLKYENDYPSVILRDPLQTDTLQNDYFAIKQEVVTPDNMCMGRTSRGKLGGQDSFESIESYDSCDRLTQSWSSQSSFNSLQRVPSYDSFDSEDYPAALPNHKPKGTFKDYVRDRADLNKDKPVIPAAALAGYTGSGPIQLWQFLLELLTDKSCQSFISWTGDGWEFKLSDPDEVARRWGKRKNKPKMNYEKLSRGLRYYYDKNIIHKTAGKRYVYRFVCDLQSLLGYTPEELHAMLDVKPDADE
Experimental: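 Cooperative genomic-context PBM: 36-bp genomic probes with neighbouring ETS1 and RUNX1 sites, double-stranded on Agilent 4x180k arrays. Full-length recombinant human ETS1 (1 nM) was incubated alone or with RUNX1 (25 nM) and detected with anti-ETS1 antibody plus Alexa488 secondary. Value is the median fluorescence intensity over 4 replicate spots; the ETS1+RUNX1 data were normalised to the ETS1-only data using probes without RUNX1 sites. The 36-bp variable region sits on the array probe with constant linker/primer flanks that are not printed.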

Sequence | ETS1 binding intensity
CATTCAGTAAAAGGATGTGGTTTAGAACAGATGAAA | 1230
GACTGGACAACTTCCTGGTGGAAAACCGCGACTCTT | 637
GGCCTCGGCCACATCCGGGTTCCACCGCAGATTCGG | 1850
ACGCCGCGCATCCGCGCTTTACGGCGGCCGCAAAAT | 405
TAAGCAGGGAATAGAGGAAGTGGTTTTGTCTCAGGC | 3270
ACCCAGGGGACTTCCTGGCTCAGTGCCACAACCCAG | 545
CATGCGTCACCTTCCTGTGTGGTCAGCAGTGCTTGC | 383
GCAGCCAGGGTAGGAAGTGGTAAGACCTCCCTGTGA | 893
TACCTACAGGAAATGAGACACACCGCAGGCCGATCC | 2130
AGCTAAACCCAGTTCCGGTGCTGTGGGGAGCTCAGA | 858
GTTGTCTTGCCCAAAGGAAGTGGTTACTAGACCAGA | 1770
TCAATAAGACAGGATGTTCTCCAACCGCATTAAGCT | 3270
GACTATGTGCTTCCGGTCTCCAATACCGCAGGAGGG | 4950
TCTAACGCTGAAGGAGGATGTGGTTTCCTATTGGAC | 1770
CACCTCAGCTTCCTGTGTAGCTGGGACCACAGGCAT | 687
GCCCCTAAACCGGATGCGGCAGCCACCGCGGACCCC | 9010
GCTGATAGAACAGGATGTGGTAAAGAAGCAGGCCAA | 5330
CCTGCCGAGGAAGTCCCACGTCACTGCGGTTAGAGT | 356
CCATTTCCGCGCACGTCTGCAGATGCGGTAGTCGAT | 413
AGCGCTTCCCCTTCCGCTGCCGCAGCCGCCGCCTCC | 498

Sequence | ETS1 binding intensity
AAAACGCGGAAATACGGTGGCTGCGGCCCGCGGGCA | 494
AACCTCCGACTTCCGGCCGCGCAGCGGTGGGCTGAG | 3900
GTCCCACGCGACTTCCTGCGGGAAACATGGCGGCAT | 1520
CTCAGAGGCACCAAGGGAAGTGGTTAAAACAGAAAG | 677
CGAGATCCTGGCCACGGATGCGGTGGCCGCGCCTCT | 414
GCCCTGACCCACATCCTGCCGCAGCCTGCTTGTCCT | 979
CATGGGACCCGGAAGTGTGTGGTAAAGCGCCGGGGC | 3590
CCCGCTACACAAGGCGGATGTGGTACCCTCACTTGT | 3810
TTGATTGGAGCAGGATGTGGTCAGAACAGTATGCAG | 3190
GCAGGAAACGCTTTCTTAACACTATGTGGGTGAGGT | 763
CCCCTCTCTCCCACTTCCTGTGGTCTCAGTCTTTGT | 3360
TGCTCCACTCGGAAGTGGTGCCGCAGCTCTTCGATG | 697
TGCGCCAGCCTTCCTGTCGTGGTCACCGGTGGCAGC | 446
GAAGTGTGCTCTTCCGGTACCTGCGGTTCGTTGCGC | 1770
GCACCCGGCACTACTTCCCGACCCGCATCCCCCGCC | 689
CCTCGCCCCCTTCCGCACCCACCCCACCGCGCTCCG | 807
TGGCTGCCACTGAGAGGATGTGGTGACAGAGGTGGG | 1700
GGCAGCAAGAAAGGAAATAGTGTGGTTGGGTGGAGA | 1050
GTTTCCACTTCCTGCTGTGCAGCAGTACCACCAAGA | 1000
CCACCGTCCCCGGAAATAACCGCGCCTGCCTCTCAA | 1940

Reference: the supplement of paper PMC10681739
